# From PubChem
# p97 ATPase inh: human p97 ATPase inhibition. recombinant p97 ATPase, Kinase-Glo ATP luminescence, 3 h. inhibition, % at 8 µM. AID 1481. 0.42% of 220,000 active. P55072; in the data active means inhibition above about 15%
# FAS-TE inh: FAS thioesterase (human) inhibition | P49327 | recombinant FAS-TE, OMFH fluorogenic substrate, fluorescence endpoint | inhibition, % at 15 µM | 0.67% of 360,000 active | AID 602261;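 active means compounds whose normalised, plate-corrected inhibition of enzyme fluorescence in the single-dose primary screen is 50% or more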
# DTT redox prof: compounds producing H2O2 with reducing agent – biochemical, NIH compound library profiling, artefact control for MLSCN library redox annotation, primary screen | activation, % at 10 µM | 0.03% of 200,000 active | AID 878 | DTT-dependent redox cycling H2O2, phenol red/HRP absorbance; 100% = 100 µM peroxide control, 0% = buffer;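 active means activation of at least 50% relative to the plate's high and low controls in the primary single-dose screen; inactive means activation below 50%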;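 further: compound incubated with DTT at 0.8 mM final as the reducing agent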
# UBC9 SUMO inh: SUMOylation inhibition; P63279; HTRF SUMOylation assay, SAE1/SAE2 + UBC9, in vitro; inhibition, % at 35 µM; 0.36% of 290,000 active; AID 2006; in the data active means inhibition above about 50%, passing the limit was not always enough
# PKD1 kinase inh: blocks activity of human protein kinase D1; 0.056% of 200,000 active; PKD1 kinase fluorescence polarization assay; AID 797; inhibition, % (no concentration beside the values); Q15139; in the data active means inhibition above about 50%
# Target sequence (Q15139 whole entry, looked up): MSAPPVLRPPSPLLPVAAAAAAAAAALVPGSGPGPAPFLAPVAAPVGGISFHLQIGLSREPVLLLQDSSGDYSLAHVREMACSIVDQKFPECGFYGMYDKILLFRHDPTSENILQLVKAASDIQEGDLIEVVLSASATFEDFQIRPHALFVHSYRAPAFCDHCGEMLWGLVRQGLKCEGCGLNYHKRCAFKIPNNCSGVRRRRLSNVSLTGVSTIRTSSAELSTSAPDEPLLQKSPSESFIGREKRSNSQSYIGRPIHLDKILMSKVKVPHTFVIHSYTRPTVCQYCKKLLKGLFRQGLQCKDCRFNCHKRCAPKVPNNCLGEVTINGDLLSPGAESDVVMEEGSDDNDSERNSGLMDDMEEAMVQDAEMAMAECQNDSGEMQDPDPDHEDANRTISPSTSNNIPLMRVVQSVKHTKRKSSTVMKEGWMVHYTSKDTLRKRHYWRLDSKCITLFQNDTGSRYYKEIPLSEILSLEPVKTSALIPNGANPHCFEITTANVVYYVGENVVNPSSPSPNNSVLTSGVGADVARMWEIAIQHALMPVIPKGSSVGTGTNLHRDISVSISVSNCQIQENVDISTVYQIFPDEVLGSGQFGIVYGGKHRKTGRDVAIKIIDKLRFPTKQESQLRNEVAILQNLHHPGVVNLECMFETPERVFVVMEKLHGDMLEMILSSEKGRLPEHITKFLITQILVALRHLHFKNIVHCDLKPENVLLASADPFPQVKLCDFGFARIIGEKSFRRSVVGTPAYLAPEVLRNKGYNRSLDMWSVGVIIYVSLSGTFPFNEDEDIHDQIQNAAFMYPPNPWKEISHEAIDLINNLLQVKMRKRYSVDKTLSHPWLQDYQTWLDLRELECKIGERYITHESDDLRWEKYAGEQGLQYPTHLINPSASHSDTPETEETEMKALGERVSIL
# Furin inh: inhibitors of human furin. AID 463115. P09958. purified furin, fluorogenic substrate cleavage. 0.061% of 220,000 active. inhibition, % at 20 µM or 30 µM; in the data active means inhibition above about 25%
# FAS-TE inh conf: FAS thioesterase (human) inhibition, confirmation; shares compounds with FAS-TE inh; recombinant FAS-TE, OMFH fluorogenic substrate, fluorescence; inhibition, % at 15 µM; 45% of 2,300 active;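 active means compounds inhibiting the enzyme by at least 50% at 15 µM in any one of the replicates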
# A number is an active result; i = inactive; nt = no result given. The list is not random: actives were taken first. Their share in the collection is about 1.2%.
SMILES,p97 ATPase inh,FAS-TE inh,DTT redox prof,UBC9 SUMO inh,PKD1 kinase inh,Furin inh,FAS-TE inh conf
Cc1ccc(S(=O)(=O)N2C[C@H]3[C@H]4C(=O)N(C5CCCCC5)C(=O)[C@H]4CC(=O)[C@H]3[C@@H]2c2cccc3ccccc23)cc1,nt,97.4,nt,nt,nt,nt,i
Cc1cc(C(=O)Nc2ccncc2)c2ccccc2n1,nt,i,nt,i,nt,nt,nt
Cc1ccc(CS(=O)(=O)c2ncc(Cl)c(C(=O)Nc3ccc(OC(F)F)cc3)n2)cc1,nt,52,nt,nt,nt,nt,i
COc1ccc(-c2nn(-c3ccccc3)cc2/C=C/C(=O)O)cc1[N+](=O)[O-],i,53,nt,i,nt,i,62
COc1ccc(Nc2ccnc3ccccc23)cc1,i,i,i,i,i,i,nt
COC(=O)[C@@]1(Cc2ccc(F)cc2)[C@H]2c3cc(C(=O)N4CCCC4)n(CCc4c[nH]c5ccccc45)c3C[C@H]2CN1C(=O)c1ccccc1,nt,62,nt,nt,nt,nt,i
CCCN1CCN(C(=O)CCc2nnc3ccc(N4CCN(c5cccc(OC)c5)CC4)nn23)CC1,nt,i,nt,i,nt,nt,nt
O=C(OCc1cccc(C(F)(F)F)c1)c1cc([N+](=O)[O-])ccc1N1CCOCC1,nt,58,nt,nt,nt,nt,46
CCN(CC)C(=O)C1=C(C)N(Cc2ccc(OC)cc2)C(=O)C(CC(=O)NCCCN(C)C)C1 (configuration not stated),nt,i,nt,nt,nt,nt,nt
COCCn1c(SCc2nc3sc(C(=O)OC)c(C)c3c(=O)[nH]2)nc2ccccc21,i,i,i,i,i,i,nt
O=C(CSc1nc2cc([N+](=O)[O-])ccc2n1-c1ccccc1)NCc1ccc2c(c1)OCO2,i,52,i,i,i,i,i
C=CS(=O)(=O)N(Cc1ccc(Cl)c(Cl)c1)C[C@@H](O)CO,nt,i,nt,nt,nt,nt,nt
Cc1cc(=O)oc2cc(OCc3ccc(S(=O)(=O)N4CCOCC4)cc3)ccc12,i,67.0,i,i,i,i,i
COCCNC(=O)C1CC(c2ccccc2C(F)(F)F)=NO1 (configuration not stated),nt,i,nt,nt,nt,nt,nt
CCc1nc2ccc(C(=O)N3CCCC(C(N)=O)C3)cn2c1N(C)Cc1ccc(OC)cc1 (configuration not stated),nt,i,nt,nt,nt,nt,nt
O=C(Nc1ccc(Nc2ccccc2)cc1)c1cc([N+](=O)[O-])ccc1Cl,nt,59.4,nt,i,nt,nt,48.5
CCNc1ccc(S(=O)(=O)N(C)C)cc1NCC(=O)Nc1ccc(F)c(Cl)c1,i,58.5,i,i,i,i,38.7
Cc1ccccc1OCCC(=O)OCC(=O)NC1CCCCC1,nt,i,nt,nt,nt,nt,nt
CCc1nn(CC(=O)NCCCN2CCOCC2)c(=O)c2cc3cc(F)ccc3n12,nt,i,nt,i,nt,nt,nt
Cc1nnc2n(Cc3ccccc3)c(=O)c3c4c(sc3n12)COC(C(C)C)C4 (configuration not stated),i,55,i,i,i,i,i
O=C1CCn2c1c(O)c1ccccc1c2=O,nt,i,nt,nt,nt,nt,nt
CCOC1=C2[C@@H](CN(S(=O)(=O)c3ccc(C)cc3)[C@H]2c2ccccc2F)[C@H]2C(=O)N(C3CCCCC3)C(=O)[C@H]2C1,nt,72,nt,nt,nt,nt,i
O=C(Nc1cccc(S(=O)(=O)N2CCOCC2)c1)c1cn(-c2ccccc2)nc1-c1ccccc1,i,51.4,i,i,i,i,i
O=C(NC1CCCc2ccccc21)c1ccccc1OC(F)F (configuration not stated),nt,i,nt,i,nt,nt,nt
CCOC1=C2[C@@H](CN(S(=O)(=O)c3ccc(C)cc3)[C@H]2c2ccccc2)[C@H]2C(=O)N(Cc3ccccc3)C(=O)[C@H]2C1,nt,76,nt,nt,nt,nt,i
SMILES,p97 ATPase inh,FAS-TE inh,DTT redox prof,UBC9 SUMO inh,PKD1 kinase inh,Furin inh,FAS-TE inh conf
O=C(COc1cccc(OC(F)F)c1)Nc1ccc(SC(F)F)cc1,i,i,i,i,i,i,nt
Cc1noc(C)c1NC(=O)N(C)C[C@@H]1OCc2cnnn2CCCC(=O)N([C@H](C)CO)C[C@@H]1C,nt,i,nt,nt,nt,nt,nt
O=C(/C=C/c1cccc([N+](=O)[O-])c1)NCCSCc1ccccc1Cl,i,75.4,i,i,i,i,i
COc1ccc([N+](=O)[O-])cc1NC(=O)Cc1ccccc1Cl,i,i,i,i,i,i,nt
COc1ccc(-c2cc(=O)[nH][nH]2)cc1,i,i,i,i,i,i,nt
COc1ccc([N+](=O)[O-])cc1NC(=O)C(C)OC(=O)CC1CCCC1 (configuration not stated),nt,79.0,nt,nt,nt,nt,60.6
O=C(NC1CCCCCCC1)c1cc([N+](=O)[O-])ccc1Cl,nt,66.5,nt,i,nt,nt,64.9
Cc1ccc(/C=c2\sc3nc(-c4ccco4)nn3c2=O)o1,i,i,i,i,i,i,nt
CC1CCCN(S(=O)(=O)c2ccc(NC(=O)Cc3ccc(S(=O)(=O)N4CCOCC4)s3)cc2)C1 (configuration not stated),nt,61,nt,nt,nt,nt,28
CCCCCN(CCCCC)C(=O)C(CCC(=O)O)NC(=O)c1ccc(Cl)c(Cl)c1 (configuration not stated),nt,72,nt,nt,nt,nt,74
O=C(NNS(=O)(=O)c1ccc([N+](=O)[O-])cc1)c1cnn(-c2ccccc2)c1-n1cccc1,i,65,i,i,i,i,75
CCc1cccc2c(C(=O)COC(=O)c3ccc([N+](=O)[O-])s3)c[nH]c12,i,i,i,i,i,i,nt
O=C(NCC(c1ccco1)N1CCc2ccccc2C1)c1ccc([N+](=O)[O-])cc1 (configuration not stated),nt,60,nt,nt,nt,nt,i
CCN(CC)C(=O)C1=C(C)N(CCCOC)C(=O)C(CC(=O)NCCN2CCOCC2)C1 (configuration not stated),nt,i,nt,nt,nt,nt,nt
Cc1c(C(=O)N2CCc3ccccc3C2)oc2ccc(S(=O)(=O)N3CC(C)CC(C)C3)cc12 (configuration not stated),i,52,i,i,i,i,i
Cc1cccc2cc(C#N)c(SCC(=O)N3CC(=O)Nc4ccccc43)nc12,i,i,i,i,i,i,nt
Cc1cc(Nc2ccccc2)nc(NCc2ccccc2)n1,i,i,i,i,i,i,nt
COc1ccc(N2C(=O)CCC(C(=O)NCCCN3CCC(C)CC3)C2c2ccc(OC)c(OC)c2)cc1 (configuration not stated),i,i,i,i,i,i,nt
O=C(CSCc1cc(=O)n2nc(C3CC3)sc2n1)Nc1ccccc1Cl,nt,i,nt,i,nt,nt,nt
CC(=O)N(C1CC(C)C(C#N)(C#N)C1(C#N)C#N)N(C)C (configuration not stated),i,54,i,i,i,i,63
CN1c2ccccc2SC2C(c3ccccc3)=NOC21 (configuration not stated),nt,i,nt,nt,nt,nt,nt
COc1ccccc1CNC(=O)CCN=C1NS(=O)(=O)c2ccccc21,nt,i,nt,nt,nt,nt,nt
Cc1nc(Sc2ccc(Br)cc2)c(C#N)c(C)c1[N+](=O)[O-],i,61.0,nt,i,nt,i,i
O=C(NCC(c1ccco1)N1CCCC1)c1cccc(S(=O)(=O)N2CCc3ccccc32)c1 (configuration not stated),nt,i,nt,nt,nt,nt,nt
